Compounds with a hit are over-represented: about 19% of the library has one in this group of screens.
HT1080 IDH1KD tx: toxicity to HT-1080 IDH1 knockdown cells (counter line); HT-1080 IDH1 knockdown viability, ATP luminescence, 48 h; Potency, µM (titrated, usually from 46.1 µM), inactives show at the highest dose activity, negative = toxicity, most hits filed as cytotoxic; hit rate 2% among 360,000;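 also: potency is read from the fitted curve at half-maximal effect; 0% = DMSO wells and -100% = cell-free medium wells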
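Viability of IDH1-knockdown HT-1080 fibrosarcoma cells was assessed by CellTiter-Glo after 48 h at 37 °C with titrated compound; concentration-effect curves were classified by fit quality and response size.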
IL1B secr inh: inflammasome signaling inhibition, IL-1 beta readout. THP-1 LPS/ATP IL-1B secretion, AlphaLISA, 16 h; stronger effect = lower value. activity change, % at 57.5 µM. hit rate 4.7% among 360,000. AID 743279; in the data active = activity change below about -50%; inconclusive = mostly about -30% to -49%
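THP-1 cells pretreated 1 hr with compounds (up to 57.5 uM final), then stimulated with LPS (250 ng/mL final) plus ATP (1.25 mM final); secreted IL-1B measured by AlphaLISA after 16 hr, decreased signal indicating inhibition.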
TDP1 cell noCPT: qHTS for Inhibitors of human tyrosyl-DNA phosphodiesterase 1 (TDP1): qHTS in cells in absence of CPT. Potency, µM (series often up to 46.2 µM), inactives show at the top dose activity change, negative = growth inhibition, actives largely listed as inhibitors. hit rate 15% among 420,000. DT40 Tdp1-/- hTDP1 cells, no CPT, ATP luminescence, 48 h; also: potency is read from the fitted curve at half-maximal effect; nearly all actives have a fitted effect of over 55% in size
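Compound effects on proliferation are scored in DT40 Tdp1-/-;hTDP1 cells in the absence of CPT. ATP levels (CellTiter-Glo luminescence) are recorded after a ≥48 hr, 37 °C incubation.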
TDP1 cell CPT: growth inhibition of DT40 Tdp1-/-;hTDP1 cells with camptothecin (screen for TDP1 inhibitors) | hit rate 12% among 420,000 | Potency, µM (highest dose often 46.2 µM), inactives show top-dose activity change, negative = growth inhibition, most hits filed as inhibitors | chicken DT40 Tdp1-/-;hTDP1 cells + 20 nM CPT, ATP luminescence, 48 h; also: potency is read from the fitted curve at half-maximal effect; nearly all actives have a fitted effect of over 55% in size
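Chicken DT40 Tdp1-/- cells complemented with human TDP1, 400 cells/well, exposed to compounds plus 20 nM camptothecin for at least 48 h at 37 C; viability read as ATP content by CellTiter-Glo luminescence.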
HT1080-NT tox: kills 2HG-producing HT-1080-NT fibrosarcoma cells | hit rate 1.6% among 360,000 | HT-1080-NT fibrosarcoma viability, CellTiter-Glo ATP luminescence, 48 h | Potency, µM (doses to about 46.1 µM), for the others: at the top dose activity, negative = less viability, most hits filed as cytotoxic;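 also: NT is the 2HG producing partner of a matched IDH1 knockdown line; potency is read from the fitted curve at half-maximal effect; 0% = DMSO-treated cells and -100% = media-only wells without cells; nearly all actives have a fitted effect of over 55% in size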
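HT-1080-NT; 750 cells/well; 5% FBS RPMI; 48 h compound, 37 degrees C; CellTiter-Glo luminescence; curve fitting and curve-class assignment.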
* marks the source's active call; other numbers are inactive results; ? = inconclusive; / = not tested or not shown; [ ] = remark or other dose. Unless noted, calls follow the shape of the dose curve; as a rule, active = well fitted curve in the direction sought with a large enough effect; inconclusive = small, poorly fitted or top-dose-only effect, or another doubt; inactive = no such curve, though single readings can be large; an effect the other way counts as inactive or inconclusive. Unless noted, % is scaled to controls: 0 for no effect and ±100 for the full control effect.

SMILES | HT1080 IDH1KD tx | IL1B secr inh | TDP1 cell noCPT | TDP1 cell CPT | HT1080-NT tox
CCC1(c2ccccc2)NC(=O)N(CC(=O)Nc2ccc(S(=O)(=O)Nc3ncccn3)cc2)C1=O (configuration not stated) | 2% | 0 | 5% | 6% | 1%
C=CCn1c(Cc2cccs2)nnc1SCC(=O)Nc1ccc(C(=O)OCC)cc1 | -8% | -24 | -14% | -8% | 3%
CCOc1ccc(CCN2C(=O)C(=O)N([C@@H](CC(C)C)CN3CCC[C@@H]3CN3C(=O)C(=O)NC[C@@H]3CC(C)C)C[C@@H]2Cc2ccccc2)cc1 | ? | 0 | ? | ? | ?
CC(C)(C)n1nnnc1C(c1ccccc1OC(F)(F)F)N1CCN(C/C=C/c2ccccc2)CC1 (configuration not stated) | ? | -3 | 15µM* | 21µM* | ?
CCOc1ccccc1C(=O)Nc1ccc2nc(N3CCN(c4ncccn4)CC3)cc(C)c2c1 | ? | ? | 9.2µM* | 18µM* | ?
O=C(N1CCOCC1)N1CCC(c2nc(-c3ccc(S(=O)(=O)N4CCOCC4)cc3)no2)CC1 | 5% | 9 | ? | ? | -4%
Cc1ccc(NC(=O)CSc2n[nH]c(-c3cccnc3)n2)cc1Cl | -21% | 23 | 11% | 9% | -24%
CCNc1nc(NCC)nc(Oc2ccc(OCC)nn2)n1 | -13% | -4 | 0% | -2% | -1%
CCCc1nc2c(C)cc(Br)cn2c1Cc1ccsc1 | -9% | 25 | 23µM* | ? | -14%
CC1CCc2c(sc3nc(-c4cc5cc(Br)ccc5oc4=O)[nH]c(=O)c23)C1 (configuration not stated) | / | / | -18% | -15% | /
COC(=O)c1ccccc1NC(=O)c1cnc(Nc2ccc(OC)cc2)c2ccccc12 | / | / | 9.2µM* | 23µM* | /
CCc1ccccc1NC(=O)c1ccc(Cn2nc(N3CCN(c4ccccc4)CC3)ccc2=O)o1 | / | / | 12µM* | 15µM* | /
O=C1N[C@@H](c2ccccc2)COC(=O)[C@H](Cc2ccc(F)cc2)C/C=C\C[C@H]1CC(=O)N(CCO)Cc1ccccc1 | 2% | -22 | -10% | -2% | 10%
CC(C)c1ccccc1OCC(=O)Nc1cc(S(=O)(=O)N2CCOCC2)ccc1N1CCCC1 | -12% | -56* | 15µM* | ? | -16%
Cc1ccc(NC(=O)Nc2nnc([C@H]3C[C@H](O)[C@@H](CO)O3)s2)cc1 | 4% | -28 | -9% | 1% | 3%
CCOc1ccc(NC(=O)CSc2oc(-c3ccco3)nc2S(=O)(=O)c2ccc(Cl)cc2)cc1 | / | / | ? | 21µM* | /
Cc1c(Cl)cccc1NC(=O)C1CCN(c2ncnc3c2nc2n3CCCCC2)CC1 | / | / | -6% | ? | /
COc1ccc(-c2ccc([C@H]3[C@H]4C=CC[C@@H](C)[C@@H]4C(=O)N3Cc3ccccc3)c(F)c2)cc1 | ? | -3 | 21µM* | ? | ?
COc1ccc(CCN2CC(C(=O)N3CCC(OC)CC3)CCC2=O)cc1 (configuration not stated) | 3% | -16 | -2% | 4% | 0%
CCOP1(=O)C=C(Sc2ccc([N+](=O)[O-])cc2[N+](=O)[O-])C(C)(C)O1 (configuration not stated) | 0% | -13 | -11% | 5% | 0%
COc1cc(C(=O)Nc2ccc(NC(=O)c3ccc(C(C)(C)C)cc3)cc2)cc(OC)c1OC | / | / | 3.3µM* | 2.9µM* | /
Cc1ccc(Nc2nc(N3CCOCC3)nc(N3CCOCC3)n2)cc1 | 3% | / | 18µM* | 18µM* | 10%
COC(=O)C(C(=O)OC)c1ccccc1NS(=O)(=O)c1ccc(C)cc1 | -14% | 63 | 20% | -6% | ?
CC1(C(=O)NS(=O)(=O)C2CC2)CCCN(C(=O)C2(c3ccc(Cl)cc3)CCCC2)C1 (configuration not stated) | 3% | 33 | 12µM* | ? | 17%
Cc1c(C(=O)NCC2COc3ccccc3O2)oc2ccc(S(=O)(=O)N3CCOCC3)cc12 (configuration not stated) | 9% | -8 | ? | ? | 10%
SMILES | HT1080 IDH1KD tx | IL1B secr inh | TDP1 cell noCPT | TDP1 cell CPT | HT1080-NT tox
CCc1ccccc1NC(=O)Nc1cc(C(=O)NCc2ccccc2OC)ccc1N1CCCC1 | / | / | ? | 15µM* | /
Cc1ccc(NC(=O)CSCc2n[nH]c(=O)[nH]2)c(Br)c1 | 10% | 0 | -9% | -2% | 19%
CCCCn1c(O)c(N=NC(=O)c2ccco2)c2ccccc21 | -8% | -11 | 18µM* | ? | -11%
CN(C)c1ccc(-c2n(C)c3ccccc3[n+]2C)cc1 | 8.9µM* | -80* | 0.82µM* | 1.6µM* | 5.6µM*
Cc1cccc(CCN2C(N(C)C)=NC[C@@H]2CC(C)C)c1 | -17% | -1 | ? | ? | -14%
Cc1ccsc1C(=O)N1CCN(c2ncc(C(F)(F)F)cc2Cl)CC1 | -18% | -20 | 15µM* | 12µM* | -16%
CCOC(=O)c1[nH]c(C)c(CCC(=O)NCc2ccc(N(C)C)cc2)c1C | / | / | -26% | -26% | /
O=C(c1ccc2[nH]c3c(c2c1)CCCC3)N1CCN(c2ccc(F)cc2)CC1 | -1% | -18 | ? | 23µM* | -1%
NC(=O)Cn1c(=O)n(Cc2ccco2)c(=O)c2c3c(sc21)CCCCC3 | -29% | 25 | -22% | -15% | -6%
Cc1ccc(C2=NN(S(=O)(=O)c3ccccc3)C(c3ccccc3O)C2)cc1 (configuration not stated) | ? | 0 | ? | ? | 18µM*
CN(Cc1ccccc1)C(=O)c1ccc(NC(=O)Cc2ccc(NC(=O)C3CCN(C(=O)CCc4ccccc4)CC3)cc2)cc1 | ? | 23 | 10µM* | 26µM* | -22%
CCn1cc(C(=O)O)c(=O)c2cc(F)c(N3CCN(S(=O)(=O)c4ccc5c(c4)OCCO5)CC3)cc21 | 2% | 35 | ? | 21µM* | 14%
Cc1nc2c(-c3ccccc3)c(C)nn2c(C)c1CCC(=O)Nc1ccccc1F | / | / | ? | 18µM* | /
CCCCOc1ccc(CSc2nnc(C)n2N)cc1[N+](=O)[O-] | 24% | 2 | -3% | -8% | 14%
CC(C)CC1(C)NC(=O)N(CC(=O)Nc2cccc(S(=O)(=O)N(C)c3ccccc3)c2)C1=O (configuration not stated) | 4% | -4 | ? | -20% | -14%

Source: PubChem BioAssay (National Center for Advancing Translational Sciences (NCATS))
